Here are results for twelve compounds from the supplement of paper PMC8540655.

A number with no mark means an inactive call.

The first test relates to Aedes aegypti larvae. The test is described as follows: larval motility relative to same well at 0 h (fraction); higher = more motile (less active compound), active = 0.4 or less. As to conditions: 10 µM; 2 h. As to the method: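 MMV Pandemic Response Box compounds were tested at 10 µM (1% v/v DMSO) on Aedes aegypti larvae (18-24 h after hatching, about 10 per well, 96-well plates). Motility was quantified with INVAPP (200-frame movies) at 0, 2 and 24 h. Each well's motility was divided by its own 0 h score, and the median of 3 independent screens is reported.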
Regarding `CN1C(=O)C(c2ccccc2)C(=O)N(c2ccccc2)c2cc(C(F)(F)F)ccc21` (centres undefined), the larval motility is 0.796.

For `NC1(C(=O)O)CCP(=O)(O)CC1` (centres undefined), the larval motility is 0.238 (active).

Turning to `COc1ccccc1CN[C@H]1C2CCN(CC2)[C@H]1C(c1ccccc1)c1ccccc1`, the larval motility is 0.829.

With `C[C@@]1(O)[C@H](O)[C@@H](CO)O[C@H]1n1ccc2c(N)ncnc21`, the larval motility is 0.65.

In the case of `COc1cc(C(C)(C)CCCC(C)C)cc(OC)c1OC`, the larval motility was 1.11.

In the case of `O=C(NC12CC3CC(CC(C3)C1)C2)c1cc2ccccc2[nH]1`, the larval motility is 0.685.

For `CC(C)Oc1cccc(NC(=O)c2ccccc2C(F)(F)F)c1`, the larval motility was 0.405.

Regarding `Nc1c(C(=O)NCc2ccco2)c2nc3ccccc3nc2n1CCN1CCCCC1`, the larval motility is 0.782.

Take `CCN1CCN(Cc2nc3ccc([N+](=O)[O-])cc3c(=O)n2-c2ccccc2F)CC1`: the larval motility is 0.54.

As for `C[N+]1(C)CCCC(OC(=O)C(O)(c2ccccc2)c2ccccc2)C1` (centres undefined), the larval motility is 0.776.

For the compound `COC(=O)Nc1nc2ccccc2[nH]1`, the larval motility was 0.867.

For `CCCCc1ccc(C(=O)O)nc1`, the larval motility was 0.853.

The test is the same for the next values; noted with them: 10 µM; 24 h.
Turning to `CN1C(=O)C(c2ccccc2)C(=O)N(c2ccccc2)c2cc(C(F)(F)F)ccc21` (centres undefined), the larval motility was 0.84.

In the case of `NC1(C(=O)O)CCP(=O)(O)CC1` (centres undefined), the larval motility was 1.44.

Take `COc1ccccc1CN[C@H]1C2CCN(CC2)[C@H]1C(c1ccccc1)c1ccccc1`: the larval motility is 0.616.

As for `C[C@@]1(O)[C@H](O)[C@@H](CO)O[C@H]1n1ccc2c(N)ncnc21`, the larval motility is 0.788.

Regarding `COc1cc(C(C)(C)CCCC(C)C)cc(OC)c1OC`, the larval motility was 1.04.

Consider `O=C(NC12CC3CC(CC(C3)C1)C2)c1cc2ccccc2[nH]1`, for which the larval motility is 1.27.

With `CC(C)Oc1cccc(NC(=O)c2ccccc2C(F)(F)F)c1`, the larval motility is 0.543.

With `Nc1c(C(=O)NCc2ccco2)c2nc3ccccc3nc2n1CCN1CCCCC1`, the larval motility was 0.543.

For `CCN1CCN(Cc2nc3ccc([N+](=O)[O-])cc3c(=O)n2-c2ccccc2F)CC1`, the larval motility was 2.49.

Consider `C[N+]1(C)CCCC(OC(=O)C(O)(c2ccccc2)c2ccccc2)C1` (centres undefined), for which the larval motility was 0.656.

Regarding `COC(=O)Nc1nc2ccccc2[nH]1`, the larval motility was 0.986.

Take `CCCCc1ccc(C(=O)O)nc1`: the larval motility was 0.63.
